Results from PubChem BioAssay AID1159580 (chemical genetic matrix, 2015).
About 2,000 (36%) of roughly 5,500 compounds were called active. Another 18% or so got no clear call; they are omitted. Cut-off read from the data, not from the text of the source: active = normalized growth mostly below about 0.91 (no sharp cut-off); inconclusive = no clear call, values can overlap the other calls; inactive = mostly above about 0.92. This is one part of the list.

Assay: chemical genetic growth profiling, strain panel (AID 1159580);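 note: tested at 20 µM; growth read once vehicle control cultures reached saturation at 30 °C; 1 = growth at the plate median or of vehicle wells; lower values mean less growth of the strain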
Settings: growth OD

Measured: normalized growth

O=C(O)c1cc(=O)c(O)c2c(O)c(O)ccc2c1
inactive: S. cerevisiae deletion strains, locus YJR075W, strain HOC1, stronger effect = lower value 1.04 | S. cerevisiae deletion strains, locus YKL009W, strain mrt4, stronger effect = lower value 1.04 | S. cerevisiae deletion strains, locus YKL068W, stronger effect = lower value 1.01 | S. cerevisiae deletion strains, locus YKL085W, strain MDH1 (second series), stronger effect = lower value 1.02 | S. cerevisiae deletion strains, locus YKL085W, strain MDH1, stronger effect = lower value 1.02 | S. cerevisiae deletion strains, locus YKL160W, strain elf1, stronger effect = lower value 1.02 | S. cerevisiae deletion strains, locus YKL190W, strain CNB1, stronger effect = lower value 1 | S. cerevisiae deletion strains, locus YKR001C, strain vps1, stronger effect = lower value 1.01 | S. cerevisiae deletion strains, locus YKR026C, strain gcn3, stronger effect = lower value 0.965 | S. cerevisiae deletion strains, locus YKR091W, strain srl3, stronger effect = lower value 0.998 | S. cerevisiae deletion strains, locus YLL001W, strain dnm1, stronger effect = lower value 1 | S. cerevisiae deletion strains, locus YLL026W, stronger effect = lower value 0.992 | S. cerevisiae deletion strains, locus YLL041C, strain sdh2, stronger effect = lower value 0.993 | S. cerevisiae deletion strains, locus YLR027C, strain aat2, stronger effect = lower value 0.998 | S. cerevisiae deletion strains, locus YLR039C, strain RIC1, stronger effect = lower value 1.04 | S. cerevisiae deletion strains, locus YLR058C, strain SHM2, stronger effect = lower value 1.01 | S. cerevisiae deletion strains, locus YLR102C, strain apc9, stronger effect = lower value 1.01 | S. cerevisiae deletion strains, locus YLR113W, strain HOG1, stronger effect = lower value 1 | S. cerevisiae deletion strains, locus YLR221C, strain rsa3, stronger effect = lower value 1.03 | S. cerevisiae deletion strains, locus YLR258W, strain gsy2, stronger effect = lower value 0.993 | S. cerevisiae deletion strains, locus YLR262C, strain YPT6 (second series), stronger effect = lower value 0.942 | S. cerevisiae deletion strains, locus YLR262C, strain YPT6, stronger effect = lower value 0.971 | S. cerevisiae deletion strains, locus YLR268W, strain sec22, stronger effect = lower value 0.987 | S. cerevisiae deletion strains, locus YLR320W, strain mms22, stronger effect = lower value 1 | S. cerevisiae deletion strains, locus YLR330W, strain CHS5, stronger effect = lower value 1 | S. cerevisiae deletion strains, locus YLR342W, strain FKS1 (second series), stronger effect = lower value 1 | S. cerevisiae deletion strains, locus YLR342W, strain FKS1, stronger effect = lower value 0.996 | S. cerevisiae deletion strains, locus YLR357W, strain rsc2, stronger effect = lower value 0.943 | S. cerevisiae deletion strains, locus YLR370C, strain arc18, stronger effect = lower value 0.998 | S. cerevisiae deletion strains, locus YLR371W, strain rom2, stronger effect = lower value 1.03 | S. cerevisiae deletion strains, locus YLR384C, strain iki3, stronger effect = lower value 1.01 | S. cerevisiae deletion strains, locus YLR418C, strain cdc73, stronger effect = lower value 0.946 | S. cerevisiae deletion strains, locus YML016C, strain PPZ1, stronger effect = lower value 0.991 | S. cerevisiae deletion strains, locus YML032C, strain rad52, stronger effect = lower value 1.05 | S. cerevisiae deletion strains, locus YML120C, strain ndi1, stronger effect = lower value 1.01 | S. cerevisiae deletion strains, locus YML124C, strain tub3, stronger effect = lower value 1.01 | S. cerevisiae deletion strains, locus YMR058W, strain fet3, stronger effect = lower value 0.99 | S. cerevisiae deletion strains, locus YMR078C, strain ctf18, stronger effect = lower value 1.03 | S. cerevisiae deletion strains, locus YMR125W, strain sto1, stronger effect = lower value 0.987 | S. cerevisiae deletion strains, locus YMR129W, stronger effect = lower value 1.01 | S. cerevisiae deletion strains, locus YMR205C, strain PFK2, stronger effect = lower value 0.988 | S. cerevisiae deletion strains, locus YMR223W, strain ubp8, stronger effect = lower value 1.05 | S. cerevisiae deletion strains, locus YMR231W, strain pep5, stronger effect = lower value 0.997 | S. cerevisiae deletion strains, locus YMR263W, strain SAP30, stronger effect = lower value 0.999 | S. cerevisiae deletion strains, locus YMR307W, strain GAS1, stronger effect = lower value 1.04 | S. cerevisiae deletion strains, locus YNL067W, strain RPL9B, stronger effect = lower value 1 | S. cerevisiae deletion strains, locus YNL071W, strain lat1, stronger effect = lower value 1 | S. cerevisiae deletion strains, locus YNL128W, strain TEP1, stronger effect = lower value 0.972 | S. cerevisiae deletion strains, locus YNL153C, strain GIM3, stronger effect = lower value 0.98 | S. cerevisiae deletion strains, locus YNL183C, strain NPR1, stronger effect = lower value 0.907 | S. cerevisiae deletion strains, locus YNL209W, strain ssb2, stronger effect = lower value 1 | S. cerevisiae deletion strains, locus YNL233W, strain BNI4, stronger effect = lower value 0.989 | S. cerevisiae deletion strains, locus YNL248C, strain rpa49, stronger effect = lower value 1.04 | S. cerevisiae deletion strains, locus YNL250W, strain rad50, stronger effect = lower value 1.01 | S. cerevisiae deletion strains, locus YNL271C, strain bni1, stronger effect = lower value 0.999 | S. cerevisiae deletion strains, locus YNL298W, strain CLA4, stronger effect = lower value 1.01 | S. cerevisiae deletion strains, locus YNL307C, strain MCK1, stronger effect = lower value 1.04 | S. cerevisiae deletion strains, locus YNL322C, strain KRE1 (second series), stronger effect = lower value 0.981 | S. cerevisiae deletion strains, locus YNL322C, strain KRE1, stronger effect = lower value 1.01 | S. cerevisiae deletion strains, locus YNR049C, strain mso1, stronger effect = lower value 0.993 | S. cerevisiae deletion strains, locus YNR052C, strain pop2, stronger effect = lower value 1.02 | S. cerevisiae deletion strains, locus YOL006C, strain TOP1, stronger effect = lower value 0.984 | S. cerevisiae deletion strains, locus YOL012C, strain htz1 0.622 | S. cerevisiae deletion strains, locus YOL147C, strain pex11, stronger effect = lower value 1.01 | S. cerevisiae deletion strains, locus YOR001W, strain rrp6, stronger effect = lower value 1 | S. cerevisiae deletion strains, locus YOR061W, strain CKA2, stronger effect = lower value 0.995 | S. cerevisiae deletion strains, locus YOR069W, strain VPS5, stronger effect = lower value 1 | S. cerevisiae deletion strains, locus YOR070C, strain gyp1, stronger effect = lower value 1 | S. cerevisiae deletion strains, locus YOR080W, strain dia2, stronger effect = lower value 0.986 | S. cerevisiae deletion strains, locus YOR083W, strain WHI5, stronger effect = lower value 1.02 | S. cerevisiae deletion strains, locus YOR106W, strain vam3, stronger effect = lower value 1.04 | S. cerevisiae deletion strains, locus YOR136W, strain idh2, stronger effect = lower value 1.02 | S. cerevisiae deletion strains, locus YOR144C, strain elg1, stronger effect = lower value 1.01 | S. cerevisiae deletion strains, locus YOR184W, strain ser1, stronger effect = lower value 1.1 | S. cerevisiae deletion strains, locus YOR231W, strain MKK1, stronger effect = lower value 0.987 | S. cerevisiae deletion strains, locus YOR265W, strain rbl2, stronger effect = lower value 0.993 | S. cerevisiae deletion strains, locus YOR270C, strain vph1, stronger effect = lower value 1.01 | S. cerevisiae deletion strains, locus YOR290C, strain snf2, stronger effect = lower value 0.947 | S. cerevisiae deletion strains, locus YOR316C, strain cot1, stronger effect = lower value 1.02 | S. cerevisiae deletion strains, locus YPL051W, strain arl3, stronger effect = lower value 1 | S. cerevisiae deletion strains, locus YPL055C, strain LGE1, stronger effect = lower value 0.964 | S. cerevisiae deletion strains, locus YPL078C, strain atp4, stronger effect = lower value 1.02 | S. cerevisiae deletion strains, locus YPL106C, strain sse1, stronger effect = lower value 0.964 | S. cerevisiae deletion strains, locus YPL240C, strain hsp82, stronger effect = lower value 1 | S. cerevisiae deletion strains, locus YPL241C, strain CIN2, stronger effect = lower value 1.01 | S. cerevisiae deletion strains, locus YPL256C, strain CLN2, stronger effect = lower value 0.968 | S. cerevisiae deletion strains, locus YPR119W, strain clb2, stronger effect = lower value 1.01 | S. cerevisiae deletion strains, locus YPR141C, strain kar3, stronger effect = lower value 1.01 | S. cerevisiae deletion strains, locus YPR163C, strain tif3, stronger effect = lower value 1.02 | S. cerevisiae deletion strains, locus YPR167C, strain met16, stronger effect = lower value 1.01 | S. cerevisiae deletion strains, strain wtn01, stronger effect = lower value 0.998 | S. cerevisiae strains, strain wild type, stronger effect = lower value 1
